Rows were chosen to be rich in hits. Some 2% of all compounds tested hit in one or more screens of this group.
CF NFkB inh: blocks PAF-induced NF-kB reporter in cystic fibrosis cells; inhibition, % at 5 µM; 360,000 compounds, 0.86% hits; KKLEB NF-kB-GFP reporter, GFP fluorescence overnight;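 active means at least 50% inhibition at 5 µM, scaled per plate between neutral and stimulator controls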;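 further: PAF is a Pseudomonas aeruginosa culture filtrate used as stimulus; plate controls were PAF-stimulated DMSO wells for no effect and unstimulated DMSO wells for full effect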
EWS-Fli inh: inhibitors of EWS/Fli oncoprotein transcriptional activity; A673 NR0B1-luciferase reporter, viability-normalised; inhibition, % at 12.6 µM; 350,000 compounds, 0.67% hits; AID 651661;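 active means mean inhibition of at least 50% after viability correction, with every replicate also passing that limit; inconclusive means mean reaches 50% but only one of two replicates passes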;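 further: firefly luciferase signal divided by Alamar Blue viability fluorescence both relative to DMSO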
Shn3 inh set2: Schnurri-3 reporter inhibition in Clone20 osteoblasts | inhibition, % at 12.5 µM | 360,000 compounds, 0.52% hits | Clone20 osteoblast Shn3 3'UTR firefly luciferase, 24 h;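 active means mean inhibition of at least 75% with every replicate also reaching 75%; inconclusive means mean inhibition at least 75% but some replicate below; inactive means mean inhibition below 75%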;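 further: 0% = median of neutral control wells and 100% = pilot-screen positive control compound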
LGR2 antag: Drosophila LGR2 receptor signaling inhibition; HEK293 LGR2, CRE-luciferase, bursicon-stimulated, 4 h; inhibition, % at 9.99 µM; 380,000 compounds, 0.35% hits; AID 720647;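 active means drop in luminescence signal, shown as inhibition above about 50% in the replicate tests, limit read from the data, passing the limit was not always enough; inconclusive means probably only some replicates passing the limit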;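 further: agonist challenge used bursicon conditioned medium at about half maximal strength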
PAX8 inh HTS: inhibitors of PAX8 transcriptional activity in RMG-I cells; RMG-I TPO-luciferase reporter, SteadyGlo, 24 h; inhibition, % at 12.6 µM; 360,000 compounds, 1.2% hits;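 active means mean replicate inhibition at least 60% with every replicate also reaching 60%; inconclusive means only one of the two criteria is met; inactive means mean below 60% and not all replicates reaching 60%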;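 further: luciferase light reporting Pax8 driven TPO promoter activity; plate controls were median of neutral control wells for no effect and mitoxantrone controls for full effect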
KKLEB cytotox: reduces viability of KKLEB cystic fibrosis airway cells. KKLEB CF airway cells viability, ATPlite luminescence, overnight; active compounds read low; cells stimulated with P. aeruginosa culture filtrate. AID 602141. activity change (cytotoxicity), % at 5 µM. 360,000 compounds, 0.36% hits;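 active means corrected activity change at or below -50% at 5 µM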
Active calls of the source: *; ? = inconclusive; nt = no result shown.

SMILES	CF NFkB inh	EWS-Fli inh	Shn3 inh set2	LGR2 antag	PAX8 inh HTS	KKLEB cytotox
C[C@H]1CN([C@@H](C)CO)C(=O)Cc2cc(NC(=O)Nc3ccc4c(c3)OCO4)ccc2O[C@H]1CN(C)Cc1ccc(-c2ccccc2)cc1	nt	0	nt	7	-5	nt
O=C(Nc1ccccc1F)N1CCCCN2[C@H](CO)[C@@H](c3ccc(C#Cc4ccccc4)cc3)[C@@H]2C1	nt	nt	nt	3	-22	nt
Cc1ccc(NC(=O)c2nc(S(=O)(=O)Cc3ccccc3C)ncc2Cl)cc1C	99*	nt	96*	3	10	-98*
O=C(C(c1ccccc1)N1CCOCC1)N1CCOCC1 (stereo unspecified)	6	nt	2	11	nt	-1
COc1cccc(C(=O)Nc2nc3ccccc3[nH]2)c1	-5	nt	-1	nt	nt	-19
O=C(NC1CCC1)[C@@H]1[C@@H](CO)[C@@H]2Cn3c(ccc(-c4cncnc4)c3=O)[C@H]1N2CCc1ccccc1	nt	4	nt	-7	15	nt
CO[C@H]1CN(C)C(=O)c2ccc(NC(C)=O)cc2OC[C@@H](C)N(C(=O)CN2CCOCC2)C[C@@H]1C	nt	0	nt	nt	nt	nt
C[C@@H]1CN([C@@H](C)CO)C(=O)Cc2cc(NC(=O)Nc3ccc(C(F)(F)F)cc3)ccc2O[C@H]1CN(C)Cc1ccc(C(F)(F)F)cc1	nt	9	nt	13	64*	nt
Cc1ccc(S(=O)(=O)Nc2ccc3c(c2)nc(CCN2CCCC2)n3C)cc1	-4	1	10	3	94*	32
O=[N+]([O-])c1c(Nc2ccccc2O)ccc2nonc12	-21	4	5	-5	21	-10
Cc1ccc(NC(=O)c2ccc([N+](=O)[O-])o2)cc1S(=O)(=O)N1CCOCC1	56*	49	60	10	84*	-5
COc1cccc(N(C(=O)c2ccco2)c2nc(-c3sc(NC(=O)c4ccco4)nc3C)cs2)c1	27	20	-9	14	99*	-36
CCCn1c2ccccc2c2nnc(SCC(=O)OC)nc21	6	nt	9	nt	nt	-2
Nc1ccc(Oc2ccc([N+](=O)[O-])cc2[N+](=O)[O-])cc1	-4	-21	-17	-28	nt	-6
C[C@H](O)C#Cc1ccc2c(c1)O[C@@H](CN(C)Cc1ccc(-c3ccccc3)cc1)[C@H](C)CN([C@H](C)CO)S2(=O)=O	nt	-6	nt	2	94*	nt
C[C@@H]1CN([C@H](C)CO)C(=O)c2cc(C3=CCCC3)cnc2O[C@@H]1CN(C)S(=O)(=O)c1cn(C)cn1	nt	-39	nt	4	19	nt
COc1ccc(NC(=O)N2CCCCN3[C@H](CO)[C@H](c4ccc(C5=CCCC5)cc4)[C@H]3C2)cc1	nt	18	nt	nt	43	nt
CCc1nnc(NC(=O)CCS(=O)(=O)c2ccccc2)s1	-10	-29	-13	4	9	-3
CCOC(=O)/C(=C\c1ccccc1)C(=O)c1cc(C(C)=O)c(Nc2ccccc2)s1	23	nt	98*	nt	nt	-34
CCCC(=O)Nc1ccc2c(c1)OC[C@@H](C)N(C(=O)c1ccccn1)C[C@H](C)[C@H](OC)CN(C)C2=O	nt	2	nt	-6	-3	nt
C[C@@H]1CN([C@H](C)CO)C(=O)c2cc(NC(=O)C3CC3)ccc2O[C@H]1CN(C)S(=O)(=O)c1ccc(F)cc1	nt	3	nt	18	7	nt
COCCNc1nc(NCc2ccccc2OC)c2sccc2n1	-39	14	73	-1	nt	6
COc1ccc(OCc2n(CC(=O)OC3CC(C)CCC3C(C)C)c3ccccc3[n+]2C)cc1 (stereo unspecified)	64*	53*	-3	23	99*	-53*
C[C@@H]1CCCCO[C@@H](CN(C)Cc2ccc(C(F)(F)F)cc2)[C@H](C)CN([C@H](C)CO)C(=O)c2cc(NC(=O)Nc3ccc(F)cc3)ccc2O1	nt	11	nt	-25	69*	nt
C[C@H](CO)N1C[C@H](C)[C@@H](CN(C)Cc2ccc(Cl)c(Cl)c2)OCCCC[C@H](C)Oc2ccc(NS(=O)(=O)c3ccc(Cl)cc3)cc2C1=O	nt	8	nt	20	101*	nt
SMILES	CF NFkB inh	EWS-Fli inh	Shn3 inh set2	LGR2 antag	PAX8 inh HTS	KKLEB cytotox
C[C@H](CO)N1C[C@H](C)[C@@H](CN(C)CC2CCCCC2)Oc2c(NC(=O)CCCCCC(=O)Nc3ccccc3N)cccc2C1=O	nt	nt	nt	-34	81*	nt
C[C@@H]1CCCCO[C@H](CN(C)C(=O)Nc2cccc3ccccc23)[C@H](C)CN([C@H](C)CO)C(=O)c2cc(NS(C)(=O)=O)ccc2O1	nt	10	nt	3	9	nt
C[C@H](CO)N1C[C@H](C)[C@H](CN(C)C(=O)Nc2ccc(C(F)(F)F)cc2)OCCCC[C@H](C)Oc2ccc(NC(=O)NC3CCCCC3)cc2C1=O	nt	10	nt	55*	-29	nt
N#C[C@H]1[C@H](c2ccccc2C2=CCCC2)[C@@H](CO)N1C(=O)C1CCOCC1	nt	-4	nt	17	12	nt
CC1(C)CC(=O)C(C=Nc2ccc(C(=O)c3ccccc3)cc2N=CC2=C(O)CC(C)(C)CC2=O)=C(O)C1	52*	20	0	11	2	-59*
COc1ccc(NC(=O)C2(C)Cc3c(-c4cccc(NC(C)=O)c4)ccnc3O2)cn1 (stereo unspecified)	30	59*	-15	-13	nt	-14
Cc1nc(SCc2nc3cc(Cl)c(F)cc3[nH]2)c2oc3ccccc3c2n1	44	9	24	18	87*	-41
CNC[C@H]1OCCCC[C@@H](C)Oc2ccc(NC(=O)CCC(F)(F)F)cc2C(=O)N([C@@H](C)CO)C[C@H]1C	nt	-6	nt	10	-16	nt
Cc1ccc(NC(=O)/C=C/c2ccc(S(=O)(=O)N3CCOCC3)cc2)cc1S(=O)(=O)N(C)C	-11	26	47	48	66*	-18
O=C(O)c1ccccc1NS(=O)(=O)c1cccc(-n2sc3ccccc3c2=O)c1	86*	10	-18	-1	54	73
O=C(NCc1ccc(Cl)cc1)c1ccc(CSc2nc3ccncc3[nH]2)cc1	18	-3	7	-6	-34	-3
CCCCN1CC(COCc2ccccc2)Oc2cccc(Oc3cc(C)c(C)c(C)c3)c2S1(=O)=O (stereo unspecified)	-14	17	90*	8	-9	-2
COCC(=O)Nc1ccc2c(c1)[C@H]1C[C@@H](CC(=O)NCc3cccnc3)O[C@@H](CO)[C@H]1O2	nt	1	nt	-11	4	nt
Cc1cccc(NC(=O)CNC(=O)Cn2ncc(Cl)c(Cl)c2=O)c1C	92*	nt	46	nt	nt	-61*
CCOC(=O)/C(N=Nc1ccc(F)cc1)=C(/O)c1ccc([N+](=O)[O-])cc1	67*	nt	2	nt	nt	-14
CC(=O)Oc1ccc(N(C(C)=O)S(=O)(=O)c2ccc(C)cc2C)c2ccccc12	42	-20	-15	2	15	-7
O=C(O)c1ccccc1Nc1cccc(C(F)(F)F)c1	12	-3	-3	-10	-5	-59*
Cc1ccc(S(=O)(=O)N(C)C[C@@H]2OCCCC[C@H](C)Oc3ccc(NC(=O)NC(C)C)cc3C(=O)N([C@H](C)CO)C[C@@H]2C)cc1	nt	-3	nt	19	-23	nt

From PubChem BioAssay
